Only some compounds are listed: those with a hit (about 19% of all), similar ones and a draw of the others.
TDP1 cell noCPT: qHTS for Inhibitors of human tyrosyl-DNA phosphodiesterase 1 (TDP1): qHTS in cells in absence of CPT. 420,000 compounds, 15% hits. DT40 Tdp1-/- hTDP1 cells, no CPT, ATP luminescence, 48 h. AID 686978, 2013. Potency, µM (top dose mostly 46.2 µM), without a hit: top-dose activity change, negative = growth inhibition, most hits filed as inhibitors; also: nearly all actives have a fitted effect of over 55% in size
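Readout: luminescence from CellTiter-Glo after 30 min in the dark at RT. Cells: DT40 Tdp1-/- with stable hTDP1, 400/well. Exposure: compounds alone, ≥48 hr, 37 °C.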
TDP1 cell CPT: DT40-hTDP1 cell growth loss with CPT. chicken DT40 Tdp1-/-;hTDP1 cells + 20 nM CPT, ATP luminescence, 48 h. Potency, µM (titrated, usually from 46.2 µM), for the others: at the highest dose activity change, negative = growth inhibition, usual class: inhibitors. 420,000 compounds, 12% hits. AID 686979; also: nearly all actives have a fitted effect of over 55% in size
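Chicken DT40 Tdp1-/- cells complemented with human TDP1, 400 cells/well, exposed to compounds plus 20 nM camptothecin for at least 48 h at 37 C; viability read as ATP content by CellTiter-Glo luminescence.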
KB-3-1 tox: kills parental KB-3-1 adenocarcinoma cells; Potency, µM (highest dose often 46.1 µM), usual class: cytotoxic; 400,000 compounds, 1.4% hits; KB-3-1 viability, CellTiter-Glo ATP luminescence, 72 h; AID 1347075; also: nearly all actives have a fitted effect of over 60% in size
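Viability of parental KB-3-1 cells, measured by CellTiter-Glo luminescence, followed a 72 h incubation at 37 °C with pinned compounds in phenol-red-free DMEM containing 10% FBS.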
HT1080NT lethal: kills 2HG-producing HT-1080-NT fibrosarcoma cells; 360,000 compounds, 1.6% hits; HT-1080-NT fibrosarcoma viability, CellTiter-Glo ATP luminescence, 48 h; Potency, µM (series often up to 46.1 µM), without a hit: at the highest dose activity, negative = less viability, most hits filed as cytotoxic;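 also: NT is the 2HG producing partner of a matched IDH1 knockdown line; 0% = DMSO-treated cells and -100% = media-only wells without cells; nearly all actives have a fitted effect of over 55% in size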
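Compounds were tested in concentration-response format on HT-1080-NT cells for 48 hours at 37 degrees C. Cell viability came from CellTiter-Glo luminescence; curves were classified by r2, response magnitude and activity.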
HT1080 IDH1KD tx: kills HT-1080 cells with IDH1 knockdown; HT-1080 IDH1 knockdown viability, ATP luminescence, 48 h; Potency, µM (series often up to 46.1 µM), inactives show at the highest dose activity, negative = toxicity, most hits filed as cytotoxic; 360,000 compounds, 2% hits;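 also: 0% = DMSO wells and -100% = cell-free medium wells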
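Luminescent ATP read-out (CellTiter-Glo, 10 min at room temperature) after 48 h compound exposure at 37 °C gave viability of IDH1-knockdown HT-1080 cells. Activity was normalised to DMSO and cell-free wells, then fitted as concentration-response curves.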
KB-V1 MDR tox: KB-V1 MDR subline cytotoxicity; KB-V1 MDR cells viability, CellTiter-Glo, 72 h; Potency, µM (titrated, usually from 46.1 µM), usual class: cytotoxic; 400,000 compounds, 3.4% hits; AID 1347076; also: nearly all actives have a fitted effect of over 60% in size
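Luminescent ATP read-out (CellTiter-Glo, 10 min) measures survival of drug-selected KB-V1 MDR cells after 72 h, 37 degrees C compound exposure. Medium: phenol-red-free DMEM, 10% FBS. Values from fitted concentration-response curves.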
* hit, by the source's call; i = inactive; ? = inconclusive; . = no result shown; [ ] = dose if it differs, or a comment. Calls follow the shape of the dose curve; as a rule, active = well fitted curve in the direction sought with a large enough effect; inconclusive = small, poorly fitted or top-dose-only effect, or another doubt; inactive = no such curve, though single readings can be large; an effect the other way counts as inactive or inconclusive. Unless noted, % is scaled to controls: 0 for no effect and ±100 for the full control effect; potency is read from the fitted curve at half-maximal effect.

SMILES	TDP1 cell noCPT	TDP1 cell CPT	KB-3-1 tox	HT1080NT lethal	HT1080 IDH1KD tx	KB-V1 MDR tox
Cc1sc2ncnc(N/N=C/c3ccc(O)cc3)c2c1C	?	?	i	-14.4%	?	?
CCOC(=O)c1cc(C#N)c(SC)nc1C	9.6%	10.6%	i	2.5%	6.3%	i
CC(C)[C@H](NC(=O)Cc1ccccc1)C(=O)OCc1cc(=O)n2c(n1)sc1ccccc12	13µM*	14.6µM*	i	-10.8%	-14.6%	i
CCN(CC1CCCO1)C(=O)CCc1nnc(Cc2ccc3c(c2)OCO3)o1 (stereo not given)	-12.3%	11.6%	i	13.4%	10.7%	i
COc1ccc(CC(=O)N(Cc2ccccc2)c2ccccc2)cc1S(=O)(=O)N1CCOCC1	14.6µM*	16.4µM*	i	-3.2%	1.1%	?
CCCCN(CCCC)S(=O)(=O)c1ccc2oc(C(=O)N3CCOCC3)c(C)c2c1	?	?	i	2.4%	-23.7%	4.61µM*
Cc1cc(F)ccc1C(O)c1ncc(-c2cccc(OCc3ccccc3)c2)[nH]1 (stereo not given)	16.4µM*	?	?	?	?	i
COc1ccc(C2/C=C\CN(C(=O)C3CCCC3)CC(=O)N2Cc2ccc(F)cc2)cc1 (stereo not given)	?	20.6µM*	i	-6.5%	-2.7%	i
Cc1cccc(-n2ncc3c(Nc4ccc(Oc5ccc(Cl)cc5)cc4)ncnc32)c1	14.6µM*	18.4µM*	i	.	.	i
COC(=O)c1sccc1NC(=O)c1c(Cl)cnn1C	5.1%	-17.5%	i	7.2%	1.4%	i
COc1ccc(OC)c(-c2cc(C(=O)Nc3ccccc3C(N)=O)c3ccccc3n2)c1	8.2µM*	20.6µM*	i	-18.0%	?	?
CCCN1CCN(CCCNC(=O)c2ccc3c(c2)sc2nc(-c4ccc(C)cc4)cn23)CC1	1.16µM*	1.3µM*	.	.	.	.
Cc1csc2nc(COC(=O)c3ccc(Cl)c([N+](=O)[O-])c3)cc(=O)n12	?	?	i	-24.3%	-12.8%	i
O=C(COc1ccccc1-c1nc(-c2ccccc2)no1)Nc1cccc([N+](=O)[O-])c1	?	2.59µM*	.	.	.	.
COc1ccc(C)cc1S(=O)(=O)NCC(c1ccco1)N1CCc2ccccc2C1 (stereo not given)	?	29.1µM*	i	0.8%	-5.4%	?
Fc1ccc(C(Nc2ccccc2Cl)c2nnc(-c3ccccc3Cl)o2)cc1 (stereo not given)	20.6µM*	?	i	.	.	i
COc1ccc(N2CCN(c3c4c(nc5nncn35)CCC4)CC2)cc1	8.2µM*	8.2µM*	.	.	.	.
N#C/C(=C\c1ccc([N+](=O)[O-])cc1)C(=O)NCCCn1ccnc1	?	?	?	14.3%	-9.2%	i
COc1ccc([C@H]2C(C(=O)O)=C[C@@H](CC3CCCC3)N2S(=O)(=O)c2ccc(C)cc2)cc1OC	-1.0%	6.0%	i	2.7%	6.3%	i
C/C(Cn1cnc([N+](=O)[O-])n1)=N\NC(=O)c1ccc(F)cc1	-16.4%	6.8%	i	10.3%	1.9%	i
NC(=O)c1cnn2c(C(F)(F)F)cc(-c3ccc(F)cc3)nc12	?	-28.5%	i	-10.2%	0.4%	13µM*
Cc1cc(C)n2c(NC3CCCCC3)c(-c3cccnc3)nc2n1	16.4µM*	?	i	16.7%	7.4%	?
COc1ccc(C(=O)Nc2ccc(S(=O)(=O)Nc3cc(C)nc(C)n3)cc2)c(OC)c1	23.1µM*	20.6µM*	i	-7.3%	-4.7%	i
O=c1[nH]nnc2c1cnn2-c1ccccc1	-4.0%	6.4%	?	13.0%	20.6%	?
CN(C)CCCNC(=S)NCCNc1nc2cc3c(cc2cc1C#N)OCO3	-2.1%	16.6%	i	-0.5%	-3.7%	i
SMILES	TDP1 cell noCPT	TDP1 cell CPT	KB-3-1 tox	HT1080NT lethal	HT1080 IDH1KD tx	KB-V1 MDR tox
O=C(O)C1CCC2CCCC21 (stereo not given)	-9.1%	0.4%	i	?	16.9%	i
Cc1c(C(=O)N2CCCC2)oc2c1-c1[nH]ncc1CC2	-27.8%	-21.0%	i	-0.1%	14.6%	i
CCOc1ccc2[nH]c3c(NCCc4ccc(OC)c(OC)c4)ncnc3c2c1	2.91µM*	4.11µM*	i	?	?	i
N=c1sccn1CC(=O)Nc1cccc(S(N)(=O)=O)c1	10.6%	7.8%	i	-0.9%	-3.8%	i
Cc1ccc(S(=O)(=O)N2CCC(=O)N(C(COCc3ccc(C(F)(F)F)cc3)Cc3ccccc3)CC2)cc1 (stereo not given)	18.4µM*	9.2µM*	i	2.8%	-1.6%	i
Cc1ccc(Cl)cc1NC(=O)c1oc2ccc(S(=O)(=O)N3CCCCC3)cc2c1C	-24.3%	-13.9%	i	.	.	i
COc1ccc(-c2cc(C(F)(F)F)n3nc(C(=O)Nc4sc5c(c4C(=O)OC(C)C)CCC(C)C5)cc3n2)cc1 (stereo not given)	1.5%	13.4%	i	.	.	i
O=C(COC(=O)CCSc1ccccc1Cl)NCc1ccco1	-13.7%	-6.3%	i	3.6%	22.3%	i
COc1ccc(-c2nn(-c3ccccc3)cc2/C=N/N=C(N)N)cc1OC	13µM*	23.1µM*	?	-11.9%	?	i
O=C(NCC1CC1)c1cccc2c1C(=O)c1ccc(N3CCCC3)cc1S2(=O)=O	?	?	i	0.4%	6.0%	i
CCc1ccc(-c2cn3c(n2)sc2cc(C(=O)NCC(C)c4ccccc4)ccc23)cc1 (stereo not given)	-15.0%	?	.	.	.	.
Nc1[nH]c(C(=O)c2ccccc2)c(-c2ccc(Cl)cc2)c1C(=O)NCCc1c[nH]c2ccccc12	?	?	?	?	-24.6%	i
COc1ccccc1-c1cnnc(N/N=C/c2ccc(-c3cccc(Br)c3)o2)n1	23.1µM*	14.6µM*	i	11.5%	4.3%	i
Cc1c(C(=O)NCc2cccc(C(F)(F)F)c2)sc(=O)n1Cc1ccc(S(=O)(=O)N(C)C)cc1	?	20.6µM*	?	-7.1%	-27.3%	?
CCOc1ccc(-c2nnc3ccc(SCC(=O)NCc4ccco4)nn23)cc1	?	-27.9%	i	-16.0%	?	16.4µM*
OCCCc1nc2ccccc2n1CCc1ccccc1	-7.9%	0.4%	i	6.0%	9.9%	i
CCN1CCN(c2cc(C)c3cc(NC(=O)Cc4ccccc4OC)ccc3n2)CC1	-10.7%	9.4%	i	2.5%	-0.2%	i

Bioassay records (PubChem BioAssay)
